Screening results (PubChem BioAssay)
HEK293 tox: Cytotoxic Profiling in HEK 293 Cell Line of Diverse Libraries Using Quantitative High-Throughput Screening | Potency, µM (highest dose often 115 µM), usual class: inhibitors | actives 6.6% (n = 94,000) | AID 1345083, 2018 | HEK 293 viability, ATP luminescence (CellTiter-Glo), 48-72 h; note: nearly all actives have a fitted effect of over 60% in size
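Luminescence from cellular ATP, measured with CellTiter-Glo, indicates HEK 293 viability. Cells plated at 250 cells/well are treated with compound for 48 or 72 hr at 37 degree Celsius before reagent addition.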
Luciferase inh: Firefly luciferase inhibition profiling of diverse chemical library using quantitative high-throughput screening; Luciferin 4-monooxygenase (Photinus pyralis), P08659; purified P. pyralis luciferase, luminescence, biochemical; Potency, µM (series often up to 115 µM), actives largely listed as inhibitors; actives 2.5% (n = 76,000); note: nearly all actives have a fitted effect of over 65% in size
Target sequence (P08659 whole entry, looked up): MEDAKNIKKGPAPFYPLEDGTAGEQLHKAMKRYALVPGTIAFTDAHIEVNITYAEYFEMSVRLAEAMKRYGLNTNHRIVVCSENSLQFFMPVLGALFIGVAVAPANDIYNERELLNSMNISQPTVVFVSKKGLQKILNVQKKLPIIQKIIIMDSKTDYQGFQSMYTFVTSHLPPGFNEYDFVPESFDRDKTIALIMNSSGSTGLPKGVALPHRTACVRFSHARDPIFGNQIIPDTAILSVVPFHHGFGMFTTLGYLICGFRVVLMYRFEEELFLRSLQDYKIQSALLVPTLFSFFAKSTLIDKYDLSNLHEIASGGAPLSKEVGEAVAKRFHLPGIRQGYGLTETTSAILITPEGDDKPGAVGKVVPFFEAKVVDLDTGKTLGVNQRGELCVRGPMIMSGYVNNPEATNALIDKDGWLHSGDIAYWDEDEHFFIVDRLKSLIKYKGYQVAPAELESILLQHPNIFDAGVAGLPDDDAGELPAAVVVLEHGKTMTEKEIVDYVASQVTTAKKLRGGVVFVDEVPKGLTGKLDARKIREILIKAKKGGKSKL
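Luminescence read by CCD imager after adding enzyme (10nM final) to wells holding compound, titrated in qHTS. Substrates 10uM each D-luciferin and ATP; buffer 50mM Tris acetate pH 7.5, 10mM Mg acetate, Tween-20, BSA.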
hNpr1 antagonist: Natriuretic polypeptide receptor (hNpr1) antagonism - Primary qHTS. AID 1347048, 2019. actives 1.6% (n = 76,000). HEK293 hNpr1 GloSensor cGMP, ANP-stimulated luminescence. Potency, µM (titrated, usually from 46.3 µM), most hits filed as inhibitors. Atrial natriuretic peptide receptor 1 (Homo sapiens), P16066; calls by dose curve; note: nearly all actives have a fitted effect of over 60% in size
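Compound pre-incubated 30 min at room temperature on GloSensor-loaded HEK293 cells stably carrying hNpr1 and the pGS-40F cGMP biosensor. Stimulation uses hNppA at 0.1 nM final; luminescence is taken at baseline and 20 min post-agonist.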
NIH3T3 tox: Cytotoxic Profiling in NIH 3T3 Cell Line of Diverse Libraries Using Quantitative High-Throughput Screening; NIH 3T3 viability, CellTiter-Glo ATP luminescence, 48-72 h; Potency, µM (titrated, usually from 96.7 µM), most hits filed as inhibitors; actives 4.3% (n = 94,000); AID 1345082, 2018; note: nearly all actives have a fitted effect of over 55% in size
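Mouse fibroblast NIH 3T3 cells, 400 per well, received compound via pintool and were incubated for 48 or 72 hr prior to CellTiter-Glo ATP luminescence measurement.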
SNCA expr inh: Primary qHTS assay for inhibitors of alpha-synuclein gene (SNCA) expression; HEK-293 SNCA-luciferase knock-in, luminescence, 24 h; Potency, µM (doses to about 57.2 µM), actives largely listed as inhibitors; actives 0.17% (n = 140,000); note: nearly all actives have a fitted effect of over 45% in size
HEK293 viab: GF-AFC viability counterscreen for inhibitors of alpha-synuclein gene (SNCA) expression. actives 0.12% (n = 150,000). Potency, µM (titrated, usually from 57.1 µM), hits mostly cytotoxic. HEK-293-SNCA-luc viability, GF-AFC fluorescence, 24 h; note: nearly all actives have a fitted effect of over 30% in size
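Cytotoxicity counterscreen: after 24 h compound treatment of genome-edited SNCA-luciferase HEK-293 cells, live-cell protease substrate GF-AFC read by fluorescence after 30 min; activity scaled between DMSO (0%) and medium-only (-100%), curves Hill-fitted.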
Numbers stand for hits; n = inactive; u = inconclusive; x = not tested or not shown; [ ] = another dose, or the depositor's remark. The list is not random: actives were taken first. Their share in the collection is about 7.4%. Unless noted, calls come from the whole dose curve; as a rule, active = well fitted curve in the direction sought with a large enough effect; inconclusive = small, poorly fitted or top-dose-only effect, or another doubt; inactive = no such curve, though single readings can be large; an effect the other way counts as inactive or inconclusive.

SMILES	HEK293 tox	Luciferase inh	hNpr1 antagonist	NIH3T3 tox	SNCA expr inh	HEK293 viab
O=C(Nc1cccc(F)c1)C1CN(C2CCCC2)C(=O)N1 (stereo unspecified)	n	x	x	n	n	n[12.5 µM]
CCCNc1cc(N2CCC(CCC(=O)N3CCN(c4ccccc4F)CC3)CC2)ncn1	u	u	12.6µM	u	u	n
COc1cccc(CC(=O)N2CCOc3ccc(CN4CCc5ccccc5C4)cc3C2)c1	u	n	u	u	n	u
c1ccc(CCc2noc(-c3ccc(N4CCCOCC4)nc3)n2)cc1	u	32µM	u	u	n	n
CNC(=O)CCn1ncc2cc(OC3CCc4cccc(-c5cccnc5)c43)ccc21 (stereo unspecified)	100µM	n	n	u	u	n
O=C1CC2(CCN(C(=O)C3CCCN(C(=O)C4CC4)C3)CC2)Oc2ccccc2N1 (stereo unspecified)	n	x	x	n	n	n
CC1(C)[C@H](Cc2cc(COc3ccccc3)on2)C[C@@H]1NC(=O)C1CCCC1	u	n	u	u	n	n
CC(C)c1noc([C@@H]2Cc3nc[nH]c3CN2C(=O)Nc2ccc(Cl)cc2)n1	100µM	n	n	89µM	n	n
CCCc1cc(NCc2cn3c(n2)SCC3)n2nccc2n1	n	n	n	n	n	n
COc1ccc(CN2Cc3[nH]cnc3C[C@H]2c2nc(-c3ccc(C(F)(F)F)cc3)no2)cc1	u	39.8µM	n	u	n	n
CC(C)CCN1CCOc2cc(C(=O)Nc3ccc(F)cc3)ccc2C1	u	n	u	u	n	n
O=C(NCc1ccccc1)c1ccc2nnc(-c3cc[nH]c3)n2c1	u	x	x	n	n	n
Cc1nnc2ccc(N3CCCN(C(=O)Cc4ccc(F)cc4)CC3)nn12	n	x	x	n	x	x
O=C(NCc1cccc(C(F)(F)F)c1)c1ccc2nnc(-c3ccc(OC(F)(F)F)cc3)n2c1	u	x	x	u	n	n
Cc1cccc(CN2CCCC3(CCN(C(=O)CCc4ccccc4C)C3)C2)c1 (stereo unspecified)	89µM	n	n	u	u	n
CCC(CC)C(=O)N1CCC2(CCc3nn(CCOC)c(=O)n3CC2)CC1	n	x	x	n	n	n
Cn1nc(C2CCCN(C(=O)NCc3ccccc3)C2)n(C2CCCC2)c1=O (stereo unspecified)	n	x	x	n	n	n
O=C(NCCCc1ccccc1)c1n[nH]c2c1CN(C(=O)c1c(F)cccc1F)CC2	18µM	n	n	u	n	n
COCc1nnc(C2CC3(CCN(C(=O)c4ccc(C)s4)CC3)CN2C)o1 (stereo unspecified)	n	x	x	n	u	n
CCc1ccccc1CN1CCC2(Cc3ccccc3CNC2=O)C1 (stereo unspecified)	79µM	x	x	u	n	n
COc1ccc(OC)c(CN2CC(Oc3ccccc3C(=O)NCc3ccccc3)C2)c1	32µM	n	n	u	u	u
Cc1ccc(CN2Cc3[nH]cnc3C[C@H]2C(=O)N2CCC(Cc3ccccc3)CC2)cc1	u	n	n	71µM	u	n
O=S(=O)(N[C@H]1CO[C@H]2[C@@H]1OC[C@@H]2n1cc(CC2CCCCC2)nn1)c1cccs1	79µM	n	n	u	n	u
Cn1ncc2c(C(=O)NCc3cccnc3)cc(-c3cccnc3)nc21	u	x	x	u	n	n
COc1ccc(-c2cn3cc(C(=O)N4CCOCC4)nc3s2)cc1	63µM	x	x	u	n	n
SMILES	HEK293 tox	Luciferase inh	hNpr1 antagonist	NIH3T3 tox	SNCA expr inh	HEK293 viab
C[C@@H]1O[C@@H](O[C@H]2[C@@H]3C=CO[C@@H](O[C@@H]4O[C@H](CO)[C@@H](O)[C@H](O)[C@H]4O)[C@@H]3[C@@]3(CO)O[C@@H]23)[C@H](O)[C@H](OC(=O)/C=C/c2ccc(O)c(O)c2)[C@H]1O	x	x	x	x	x	n
CCCN(C)c1nccnc1OC1CCN(C(=O)C2CCCCC2)C1 (stereo unspecified)	u	u	n	n	n	n
CSc1cccc(NC(=O)O[C@@H]2CC[C@]3(C)C(CC[C@@H](O)[C@H]3CC(=O)NCc3ccccc3)[C@]2(C)CO)c1 (stereo partly specified)	35.5µM	n	n	39.8µM	n	n
CN(Cc1ccc(-c2ccccc2)cc1)C(=O)Cc1ccccn1	63.1µM	u	u	u	n	n
O=C(Cc1ccc(F)cc1)N1CCC2(CC1)CC(c1cccc(C(F)(F)F)c1)=NO2	50µM	x	x	40µM	x	x
CN1CCCN(S(=O)(=O)c2ccc3c(c2)OCCO3)c2ccccc21	32µM	n	n	u	n	n
C[C@@]12CO[C@@H](Cc3ccccc3)O[C@@H]1CC[C@]1(C)C2CC[C@@H](O)[C@H]1CC(=O)NCc1cc(F)cc(F)c1 (stereo partly specified)	39.8µM	n	n	39.8µM	u	n
O=C(COc1ccc(F)cc1)N1CC(Oc2ccc(-c3nc(-c4ccccc4)no3)cc2)C1	u	u	n	n	n	n
CC(C)CCN1CCOc2cc(C(=O)N(C)c3cccnc3)ccc2C1	112µM	n	n	u	u	n
CC(C)Cn1c(=O)c(C(=O)N2CCN(C(=O)c3ccccc3Cl)CC2)nc2cccnc21	n	x	x	n	n	n
COCCCNC(=O)c1cn2cc(-c3cccc(OC)c3)sc2n1	79µM	x	x	u	n	n
Cc1cccc(-c2nc3ccc(C(=O)NC4CCCCCC4)cc3o2)n1	79µM	x	x	u	n	n
CNC(=O)c1cn2cc(-c3cccc(C(F)(F)F)c3)sc2n1	28µM	x	x	u	n	n
Cc1noc(C)c1-c1cc2cc(C(C)C)oc2c(-c2cccc(CO)c2)n1	71µM	n	n	u	n	n
c1ccc(OCC2CN(Cc3ccc4[nH]ccc4c3)CC23CN(c2ccccc2)C3)cc1 (stereo unspecified)	28.2µM	n	u	25.1µM	20µM	u
O=C(NCCCc1ccccc1)c1nc2cccnc2n(C2CC2)c1=O	n	x	x	n	n	n
COCCS(=O)(=O)c1ncc(CN(C)C(C)c2ccon2)n1Cc1ccccc1 (stereo unspecified)	n	n	n	u	n	n
O=C(NC1CCCCC1)c1ccc2nnc(-c3ccc(OC(F)(F)F)cc3)n2c1	u	x	x	u	n	n
O=C(NCc1ccc(F)c(F)c1)c1ccc2nnc(-c3ccc(F)cc3)n2c1	u	x	x	u	n	n
CN1Cc2ccc(C(=O)Nc3ccc4cn[nH]c4c3)cc2OCC1=O	n	32µM	n	u	n	n
O=C(c1cncc(Br)c1)N1CCC(CCOc2ccccc2F)C1 (stereo unspecified)	39.8µM	n	n	u	n	n
COc1ccc2nc3n(c2c1)[C@@H](CNCc1cnc2ccccc2c1)COC3	n	n	n	n	n	n
O=C(NC1CCCC1)C1CCCN(c2nccc(Nc3ccccc3F)n2)C1 (stereo unspecified)	u	x	x	40µM	n	n[12.5 µM]
